Results published in PubChem BioAssay.
Active and inactive are the calls of the source.

Tests used:
[1] = small molecules captured by biotinylated probe aFSTL3 – biochemical, small-molecule microarray, fluorescence 635/667, stem cell growth factor project, primary screen (AID 1064); conditions: higher = more signal;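 note: measures binding of the biotinylated anti-FSTL3 antibody to printed compounds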
[2] = binders from COS7 lysate, DM2A8 probe, primary screen, torsin A project, cell lysate, small-molecule microarray, fluorescence 635/667 (AID 1065); conditions: higher = more signal, COS7 lysate expressing mutant human TOR1A
[3] = small molecules captured by biotinylated probe aFGF2 – biochemical, small-molecule microarray, fluorescence 635/667, stem cell growth factor project, primary screen (AID 1067); conditions: higher = more signal;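 note: measures binding of biotinylated aFGF2 protein to printed compounds on slides; z-score merges feature fluorescence and signal-to-noise across triplicate slides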
[4] = small molecules captured by biotinylated probe aFGF10 – biochemical, small-molecule microarray, fluorescence 635/667, stem cell growth factor project, primary screen (AID 1071); conditions: higher = more signal;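 note: score merges 667 nm spot intensity and signal to noise from triplicate slides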
[5] = target: Neurogenic locus notch homolog protein 2 (Homo sapiens) (UniProt Q04721); assay: small molecules binding Notch2 protein – biochemical, small-molecule microarray, 635 nm fluorescence, stem cell growth factors, primary screen (AID 1073); conditions: higher = more signal
[6] = target: Pro-neuregulin-1, membrane-bound isoform (Homo sapiens) (UniProt Q02297); assay: small molecules binding neuregulin-1 protein – biochemical, small-molecule microarray, fluorescence 635/667, psychiatric disease protein project, primary screen (AID 1075); conditions: NRG1 binding, 635 nm fluorescence, higher = more signal;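 note: score combines 667 nm spot fluorescence with signal to noise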
[7] = test system: Neuregulin-1 EGF-like domain; assay: small molecules binding NRG1 EGF domain – biochemical, small-molecule microarray, 635 nm fluorescence, primary screen (AID 1081); conditions: higher = more signal;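 note: binding of the protein to compounds printed on small-molecule microarray slides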
[8] = FRG1 expression reporter modulators in myotubes – cell-based, C2C12 myotubes, firefly/Renilla luciferase, luminescence, FRG1 inhibition for FSHD, primary screen (AID 1084); conditions: FRG1 promoter luciferase, higher = more signal, called active from +8 up or from −8 down
[9] = small molecules captured by biotinylated probe aFST – biochemical, small-molecule microarray, fluorescence 635/667, stem cell growth factor project, primary screen (AID 1086); conditions: higher = more signal;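 note: score merges 667 nm fluorescence with signal-to-noise of each printed compound spot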
[10] = binders of probe aHhip on microarray, primary screen, stem cell growth factor project, biochemical, small-molecule microarray, fluorescence 635/667 (AID 1087); conditions: higher = more signal;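 note: score merges spot fluorescence at 667nm with spot signal to noise ratio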
[11] = test system: PRMT1 (protein arginine N-methyltransferase 1); assay: small molecules binding arginine methyltransferase PRMT1 – biochemical, small-molecule microarray, 635 nm fluorescence, primary screen (AID 1088); conditions: higher = more signal;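 note: binding of Prmt1 protein to compounds spotted on small-molecule microarray slides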
[12] = growth effects on S. cerevisiae YJM789 – YJM789 clinical isolate, OD600, 24 h, basal, primary screen (AID 1089); conditions: higher = more signal, called active from +8 up or from −8 down;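 note: growth of clinical yeast isolate S. cerevisiae YJM 789 seeded 1000 cells per well; test concentration not given here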
[13] = S. pombe growth modifiers, basal conditions – strain 972, OD600, 24 h, no modulator, primary screen (AID 1090);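 note: basal condition with compound alone and no growth modifier present; test concentration not given here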; conditions: S. pombe 972 growth, higher = more signal, called active from +8 up or from −8 down
[14] = budding yeast growth modifiers under rapamycin – strain BY4716, OD600, 96 h, primary screen (AID 1091); note: test concentration not given here; conditions: S. cerevisiae BY4716 + rapamycin, higher = more signal, called active from +8 up or from −8 down
[15] = target: Torsin-1A-interacting protein 2 (Homo sapiens) (UniProt Q8NFQ8); assay: small molecules binding lysate-expressed LULL1 – cell lysate, human LULL1 lysate, 635/667 nm fluorescence, primary screen (AID 1092); conditions: small-molecule microarray, hLULL1 lysate binding, 635 nm fluorescence; higher = more signal;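 note: probe is lysate of COS7 cells overexpressing human LULL1; score merges per-feature 667 nm fluorescence with signal-to-noise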
[16] = optical density change of DRC41 E. coli – strain DRC41, OD650, 24 h, E. coli filamentation project, primary screen (AID 1093);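 note: MC1000 strain lacking acrAB efflux and sulA so SOS filamentation is blocked; test concentration not given here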; conditions: E. coli DRC41 growth, higher = more signal, called active from +8 up or from −8 down
[17] = probe aLefty2 binding to arrayed compounds – biochemical, biotinylated probe, 635/667 nm fluorescence, primary screen (AID 1094); conditions: small-molecule microarray, higher = more signal;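 note: score merges spot fluorescence near 667 nm with spot signal-to-noise ratio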
[18] = test system: Noggin (protein binding on small-molecule microarray); assay: small molecules binding Noggin protein – biochemical, 635/667 nm fluorescence, primary screen (AID 1095); conditions: 635 nm fluorescence, higher = more signal;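 note: score merges 667 nm feature fluorescence with signal to noise over triplicate slides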
[19] = target: Neurogenic locus notch homolog protein 3 (Homo sapiens) (UniProt Q9UM47); assay: small molecules binding NOTCH3 protein – biochemical, 635/667 nm fluorescence, primary screen (AID 1096); conditions: small-molecule microarray, 635 nm fluorescence, higher = more signal
[20] = probe aEGFR binding to arrayed compounds – biochemical, biotinylated probe, 635/667 nm fluorescence, primary screen (AID 1097); conditions: small-molecule microarray, higher = more signal;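 note: probe is a biotinylated anti-EGFR antibody binding compounds printed on slides; score combines fluorescence near 667 nm and signal to noise of each spot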

Chain of Pro-neuregulin-1, membrane-bound isoform (Homo sapiens) (Q02297 whole entry, looked up, the tested form may be a part, canonical isoform): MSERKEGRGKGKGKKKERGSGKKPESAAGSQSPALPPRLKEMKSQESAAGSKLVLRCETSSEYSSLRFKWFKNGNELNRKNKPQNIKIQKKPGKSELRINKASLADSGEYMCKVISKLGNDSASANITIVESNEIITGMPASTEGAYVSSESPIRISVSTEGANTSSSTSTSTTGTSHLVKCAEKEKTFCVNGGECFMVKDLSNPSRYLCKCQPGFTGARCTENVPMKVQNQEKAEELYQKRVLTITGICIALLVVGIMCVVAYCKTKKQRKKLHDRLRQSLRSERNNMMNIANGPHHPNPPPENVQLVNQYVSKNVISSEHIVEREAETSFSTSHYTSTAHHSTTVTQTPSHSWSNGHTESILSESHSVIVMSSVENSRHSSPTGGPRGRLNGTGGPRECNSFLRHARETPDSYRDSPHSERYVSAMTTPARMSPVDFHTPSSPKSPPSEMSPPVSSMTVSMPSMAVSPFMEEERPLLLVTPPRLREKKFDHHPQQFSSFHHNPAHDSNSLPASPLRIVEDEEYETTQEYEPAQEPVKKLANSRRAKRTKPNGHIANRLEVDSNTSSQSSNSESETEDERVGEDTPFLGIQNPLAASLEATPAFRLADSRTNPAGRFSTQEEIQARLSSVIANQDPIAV
Chain of Neurogenic locus notch homolog protein 2 (Homo sapiens) (Q04721 whole entry, looked up, canonical isoform): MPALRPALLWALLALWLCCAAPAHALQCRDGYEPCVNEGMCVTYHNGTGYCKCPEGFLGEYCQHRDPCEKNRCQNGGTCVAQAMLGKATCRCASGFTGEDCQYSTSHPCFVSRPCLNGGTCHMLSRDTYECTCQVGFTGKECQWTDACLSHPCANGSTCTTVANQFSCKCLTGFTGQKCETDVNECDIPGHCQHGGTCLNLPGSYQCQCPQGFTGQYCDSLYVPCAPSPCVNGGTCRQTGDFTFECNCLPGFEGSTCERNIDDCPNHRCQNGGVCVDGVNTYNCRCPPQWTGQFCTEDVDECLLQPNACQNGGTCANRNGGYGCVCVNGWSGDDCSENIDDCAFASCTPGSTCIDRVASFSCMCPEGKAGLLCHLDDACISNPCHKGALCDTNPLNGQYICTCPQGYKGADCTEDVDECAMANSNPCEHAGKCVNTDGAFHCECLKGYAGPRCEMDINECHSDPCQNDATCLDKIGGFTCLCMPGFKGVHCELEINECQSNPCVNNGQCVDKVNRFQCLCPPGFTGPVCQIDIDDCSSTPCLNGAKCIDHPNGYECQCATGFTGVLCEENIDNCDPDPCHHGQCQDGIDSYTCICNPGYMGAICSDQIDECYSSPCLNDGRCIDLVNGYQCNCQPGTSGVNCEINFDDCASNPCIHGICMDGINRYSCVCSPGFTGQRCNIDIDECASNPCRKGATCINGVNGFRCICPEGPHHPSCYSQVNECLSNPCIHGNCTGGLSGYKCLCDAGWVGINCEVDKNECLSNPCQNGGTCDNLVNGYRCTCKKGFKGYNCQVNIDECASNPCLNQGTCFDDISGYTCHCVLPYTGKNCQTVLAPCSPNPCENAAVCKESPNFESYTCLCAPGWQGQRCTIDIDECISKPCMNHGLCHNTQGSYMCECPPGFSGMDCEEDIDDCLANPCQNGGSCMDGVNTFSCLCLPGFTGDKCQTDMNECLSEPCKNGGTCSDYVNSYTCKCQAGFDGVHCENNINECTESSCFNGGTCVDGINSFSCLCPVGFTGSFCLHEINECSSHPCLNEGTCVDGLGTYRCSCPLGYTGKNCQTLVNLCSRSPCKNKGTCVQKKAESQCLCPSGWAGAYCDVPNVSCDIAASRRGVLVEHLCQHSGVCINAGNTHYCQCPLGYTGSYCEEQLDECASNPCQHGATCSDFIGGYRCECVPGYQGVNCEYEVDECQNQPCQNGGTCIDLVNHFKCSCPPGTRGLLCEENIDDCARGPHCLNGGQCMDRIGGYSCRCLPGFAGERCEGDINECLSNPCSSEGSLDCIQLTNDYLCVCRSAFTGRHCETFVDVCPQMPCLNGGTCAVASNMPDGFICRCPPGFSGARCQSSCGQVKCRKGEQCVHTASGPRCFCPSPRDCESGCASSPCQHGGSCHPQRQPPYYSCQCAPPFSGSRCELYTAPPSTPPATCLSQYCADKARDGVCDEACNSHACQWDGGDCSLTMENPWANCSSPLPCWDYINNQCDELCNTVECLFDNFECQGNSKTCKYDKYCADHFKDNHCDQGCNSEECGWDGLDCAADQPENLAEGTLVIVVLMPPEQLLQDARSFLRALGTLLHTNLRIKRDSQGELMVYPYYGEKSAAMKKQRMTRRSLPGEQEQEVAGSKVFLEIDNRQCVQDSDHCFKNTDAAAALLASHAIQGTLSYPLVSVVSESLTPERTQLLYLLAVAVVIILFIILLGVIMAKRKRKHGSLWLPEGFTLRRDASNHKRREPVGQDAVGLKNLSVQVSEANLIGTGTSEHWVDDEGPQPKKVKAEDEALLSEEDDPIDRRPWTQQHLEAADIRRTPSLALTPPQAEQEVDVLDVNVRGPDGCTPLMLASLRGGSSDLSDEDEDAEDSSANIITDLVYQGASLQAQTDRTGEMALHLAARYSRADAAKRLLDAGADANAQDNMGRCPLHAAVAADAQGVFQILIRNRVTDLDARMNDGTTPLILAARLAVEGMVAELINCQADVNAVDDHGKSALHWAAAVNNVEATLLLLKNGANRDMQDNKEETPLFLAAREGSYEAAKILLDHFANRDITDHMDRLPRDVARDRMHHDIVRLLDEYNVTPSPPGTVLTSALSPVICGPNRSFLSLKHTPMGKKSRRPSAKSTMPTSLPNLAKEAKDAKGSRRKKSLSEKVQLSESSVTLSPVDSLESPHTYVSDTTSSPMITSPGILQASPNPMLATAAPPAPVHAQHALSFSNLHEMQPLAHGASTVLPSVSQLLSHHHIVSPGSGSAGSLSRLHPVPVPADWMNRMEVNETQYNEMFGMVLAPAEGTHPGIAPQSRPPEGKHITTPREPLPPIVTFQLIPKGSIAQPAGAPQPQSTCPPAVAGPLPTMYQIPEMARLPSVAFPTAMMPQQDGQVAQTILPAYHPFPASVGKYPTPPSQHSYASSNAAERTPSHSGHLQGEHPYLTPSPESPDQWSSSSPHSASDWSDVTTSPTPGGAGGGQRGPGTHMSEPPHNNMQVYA
Chain of Torsin-1A-interacting protein 2 (Homo sapiens) (Q8NFQ8 whole entry, looked up): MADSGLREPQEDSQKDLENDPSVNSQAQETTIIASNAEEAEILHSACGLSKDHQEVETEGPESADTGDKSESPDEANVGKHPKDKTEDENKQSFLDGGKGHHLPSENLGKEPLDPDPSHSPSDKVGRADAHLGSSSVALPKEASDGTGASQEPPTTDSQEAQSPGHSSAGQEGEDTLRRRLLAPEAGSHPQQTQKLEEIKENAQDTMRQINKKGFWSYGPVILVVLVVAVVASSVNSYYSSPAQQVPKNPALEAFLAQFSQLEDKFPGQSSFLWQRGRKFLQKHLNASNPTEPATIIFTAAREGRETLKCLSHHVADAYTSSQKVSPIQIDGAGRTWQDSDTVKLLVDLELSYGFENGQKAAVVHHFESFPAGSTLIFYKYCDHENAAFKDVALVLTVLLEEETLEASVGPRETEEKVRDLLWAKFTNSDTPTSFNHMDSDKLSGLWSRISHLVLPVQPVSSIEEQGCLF

| SMILES | composite z-score [1] | composite z-score [2] | composite z-score [3] | composite z-score [4] | composite z-score [5] | composite z-score [6] | composite z-score [7] | z-score [8] | composite z-score [9] | composite z-score [10] | composite z-score [11] | z-score [12] | z-score [13] | z-score [14] | composite z-score [15] | z-score [16] | composite z-score [17] | composite z-score [18] | composite z-score [19] | composite z-score [20] |
| --- | --- | --- | --- | --- | --- | --- | --- | --- | --- | --- | --- | --- | --- | --- | --- | --- | --- | --- | --- | --- |
| COCCCNC(=O)[C@@]1(Cc2ccccc2I)c2ccccc2C(=O)N(C2CCCCC2)[C@H]1c1ccc(CO)cc1 | -0.101 | 0.346 | -0.0064 | 0.527 | 0.452 | 0.857 | 1.35 | -4.02 (inactive) | -0.729 | -0.0994 | 1.51 | -1.83 (inactive) | -0.856 (inactive) | -1.11 (inactive) | 2.97 | 0.0355 (inactive) | -0.106 | 0.556 | 0.337 | -0.0512 |
| CCOC(=O)C1=C[C@@H](C(C)(C)C)N(S(=O)(=O)c2ccc(C)cc2)[C@H]1c1ccc(OC)cc1 | -0.491 | -0.103 | 0.0111 | 0.726 | 1.56 | 0.348 | 1.19 | -3.35 (inactive) | 0.525 | -0.212 | 1.55 | 0.443 (inactive) | 2.17 (inactive) | 1.54 (inactive) | 3.07 | 0.1 (inactive) | -0.0865 | 1.18 | 1.09 | 0.0301 |
| [N-]=[N+]=Nc1ccccc1C[C@@]1(C(=O)NCC(O)CO)N=C(c2ccc(OCCCO)cc2)O[C@@H]1c1ccccc1N=[N+]=[N-] (stereo not given in full) | -0.175 | 0.045 | 0.285 | 0.311 | 0.194 | 1.62 | 0.848 | -0.858 (inactive) | 0.941 | -0.134 | 0.9 | -0.961 (inactive) | 0.0801 (inactive) | 0.23 (inactive) | 3.37 | 0.616 (inactive) | 0.285 | 0.0196 | 0.298 | 0.0001 |
| CCCC1(C(=O)OC)C=C2C(=C(C(C)C)C(=O)C2C)CN1 (stereo not given) | 0.578 | -0.241 | -0.133 | -0.397 | -0.052 | 0.688 | -0.15 | 1.89 (inactive) | -0.0967 | -0.0645 | -1.32 | 0.128 (inactive) | 0.0695 (inactive) | 0.767 (inactive) | 0.268 | -1.24 (inactive) | 0.115 | -0.797 | -0.493 | -0.146 |
| CO[C@H]1O[C@H](CO)[C@@H](OC(=O)Nc2cccc(F)c2)[C@H](OC(=O)Nc2ccc3c(c2)OCO3)[C@@H]1OC(=O)Nc1ccc2c(c1)OCO2 | -0.0407 | 0.786 | 0.112 | 0.959 | 1.46 | 1.25 | 1.27 | 4 (inactive) | 0.986 | 0.21 | 1.53 | 1.79 (inactive) | 1.24 (inactive) | 7.48 (inactive) | 3.48 | -0.0741 (inactive) | 0.126 | 0.691 | 1.08 | -0.039 |
| COCCOC(=O)N1C(=O)[C@@]2(c3cc(C#CCNC(N)=O)ccc31)[C@H](C(=O)Nc1nc3ccccc3s1)[C@H]1C(=O)O[C@H](c3ccccc3)[C@H](c3ccccc3)N1[C@@H]2c1ccc(O)cc1 | -0.145 | 0.215 | -0.0284 | 0.46 | 0.968 | 0.882 | 0.595 | 0.709 (inactive) | 0.501 | 0.0373 | 1.47 | 1.45 (inactive) | 1.16 (inactive) | 1.32 (inactive) | 1.35 | -0.264 (inactive) | -0.103 | 0.939 | 0.986 | 0.0654 |
| CN1C(=O)C2C(C1=O)C1C=C(CCCO)C2C(C2CC2)N1C (stereo not given) | 0.227 | -0.144 | 0.078 | 0.333 | 0.196 | 0.496 | 0.625 | -0.818 (inactive) | -0.196 | -0.385 | 0.74 | -1.39 (inactive) | -0.339 (inactive) | -0.517 (inactive) | 2.52 | -0.797 (inactive) | -0.0812 | -0.21 | -0.312 | -0.0922 |
| [N-]=[N+]=Nc1ccccc1C[C@]1(C(=O)N2CCCCC2)N=C(c2ccc(OCCCO)cc2)O[C@H]1c1ccccc1 | 0.484 | 0.593 | -0.0332 | 1.21 | 1.36 | 0.733 | 1.08 | -3.1 (inactive) | 0.933 | 0.154 | 1.33 | -0.44 (inactive) | -9.22 (active) | 0.926 (inactive) | 2.74 | 1 (inactive) | 0.131 | 0.595 | 1.1 | 0.279 |
| CC(C)C[C@H]1NC(=O)CNC(=O)[C@@]23C(=O)N[C@@H](Cc4ccccc4)C2[C@H](C)[C@@]2(C)O[C@H]2C3/C=C/C/C=C\CNC1=O (stereo not given in full) | -0.564 | 0.11 | -0.159 | 0.582 | -0.222 | 0.205 | 0.598 | 1.81 (inactive) | 0.136 | -0.0121 | 1.08 | -0.599 (inactive) | 0.189 (inactive) | -0.612 (inactive) | 0.921 | -0.743 (inactive) | -0.157 | 0.104 | 0.713 | -0.105 |
| COc1ccc([Si](C)(C)[C@H]2[C@H](CC(=O)N(CCO)Cc3ccccc3)O[C@@]3(C(=O)N(Cc4ccc(N5C(=O)c6cccc7cccc5c67)cc4)c4ccccc43)[C@@H]2C)cc1 | -0.0915 | 0.285 | -0.0249 | 0.479 | 0.141 | 1.14 | 1.14 | -3.26 (inactive) | 0.193 | 0.12 | 1.48 | 0.614 (inactive) | 0.685 (inactive) | 2.87 (inactive) | 2.15 | 0.222 (inactive) | 0.748 | 1.36 | 1.12 | 0.0059 |
